Entries with a potency or affinity are not part of this list. Activity calls are given as the source filed them.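 The calls were made as follows: active = Loss of cell signal with fitted half-effect dose at or below twice the top valid tested dose; inconclusive = Poor fit, or flat fit from -70 to -30 percent; inactive = Half-effect above limit, rising signal, or flat within 30 percent.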
assay: HEK293T cell cytotoxicity, dose response, cytotoxicity control for HIV Vif inhibitor project, cherry-picks (AID 652208); conditions: HEK293T viability, CellTiter-Glo luminescence, 24 h; series mostly up to 26 µM

Structure (SMILES)	outcome
COc1ccccc1NC(=O)c1ccccc1NC(=O)c1ccccn1	inactive
CCCCOc1cccc2c(=O)n(CC(=O)Nc3ccc4c(c3)OCCO4)ccc12	inactive
CCCn1nnc(NC(=O)C(c2ccccc2)c2ccccc2)n1	inactive
FC(F)(F)c1nnc2c3ccccc3c(Cl)nn12	inactive
COc1ccc2c(CC(=O)Nc3ccccc3OC)coc2c1	inactive
CCOC(=O)c1nc(Nc2ccc(C(=O)OC)cc2)c2ccccc2n1	inactive
O=C(Nc1cnccn1)Nc1ccccc1Cl	inactive
COc1ccc(OCCN2CCC(C(=O)NC(c3ccccn3)c3ccccc3OC)CC2)cc1 (configuration not stated)	inactive
Cc1cc(C)c2nc3sc(C(=O)N4CCOCC4)c(N)c3cc2c1	inactive
CC1(C)CC(=O)C2=C(C1)Nc1ccccc1N(C(=O)C1CC1)C2c1ccco1 (configuration not stated)	inactive
CC(=O)Nc1cc(NC(=O)C2C3C=CC(C3)C2C(=O)O)ccc1Cl (configuration not stated)	inactive
COc1cccc(CNc2ccc3c(c2)CCC3)c1	inactive
COc1cc(/C=C/C(=O)OCC(=O)N2CCCc3ccccc32)ccc1O	inactive
COc1ccc(CC(=O)OCC(=O)Nc2cccc(Br)c2)cc1	inactive
CC1CN(S(=O)(=O)c2cccc(C(=O)N3CCC(C(N)=O)CC3)c2)CC(C)O1 (configuration not stated)	inactive
Cc1nnc(NC(=O)CSc2nnc(NC(=O)C(C)(C)C)s2)s1	inactive
CCC(=O)N(CCC1(C(C)C)CCOC(C)(C)C1)Cc1ccco1 (configuration not stated)	inactive
CCOc1ccc(NC(=O)CN(C)C(=O)c2cc(S(=O)(=O)N3CCCCC3)ccc2Cl)cc1OCC	inactive
O=C(CSc1ncccn1)NC(=O)Nc1ccc2c(c1)OCCO2	inactive

Structure (SMILES)	outcome
CSc1ccc(CN(C)CC(=O)NCCc2ccccc2)cc1	inactive
Cc1nnc2ccc(-c3cccc(NS(=O)(=O)c4cc(F)ccc4F)c3)nn12	inactive
CN(C)c1ccc(/C=C2\SC(N3CCCCC3)=NC2=O)cc1	inactive
CC(C)C(c1nnnn1CC1CCCO1)N1CCN(C2CCCC2)CC1 (configuration not stated)	inactive
CCOC(=O)C1CCCN(C(=O)c2cc(S(=O)(=O)N(C)C)ccc2N2CCCC2)C1 (configuration not stated)	inactive
CN(C)C(=O)c1cc(Br)ccc1Cl	inactive
O=C(CCCCCn1c(=S)[nH]c2ccc(N3CCOCC3)cc2c1=O)NCc1ccccc1Cl	inactive
CC(C)(C)NC(=O)CN(Cc1ccc(F)cc1)C(=O)Cn1nnc(-c2ccc(F)cc2)n1	inactive
Cc1cc(S(=O)(=O)N2CCOCC2)ccc1OCC(=O)NCCN1CCOCC1	inactive
CCCn1c(=O)c(C(=O)Nc2ncccc2O)c(O)c2ccccc21	inactive
Cc1ccc(CNCCCSc2ncccn2)cc1	inactive
CC(C)c1ccc(NC(=O)N2CCCC2C(=O)Nc2ccc(-n3cnnn3)cc2)cc1 (configuration not stated)	inactive
COc1c(Br)cc(Br)cc1/C=C1/C(=O)N=C(N)N1C	inactive
Cc1ccc(-n2c(SCC(=O)Nc3ccc4c(c3)OCO4)nnc2-c2cccs2)cc1	inactive
C=CCN1C(=O)/C(=C/c2ccc(-c3ccc(F)cc3)o2)SC1=S	inactive
COc1cccc(NC(=O)c2cc(C(=O)Nc3cccc(OC)c3)n(C)n2)c1	inactive
O=C(NCc1cccnc1)NC1(C(F)(F)F)Oc2ccc(Cl)cc2O1 (configuration not stated)	inactive
Nc1nc(-c2ccc3ccccc3c2)cs1	inactive

Source: PubChem BioAssay AID652208 (Broad Institute, 2013)
